The source of these data is PubChem BioAssay AID430 (Sanford-Burnham Center for Chemical Genomics, 2006).

Screen size: about 63,000 compounds; about 1,100 (1.7%) were called active. No stated cut-off is given here; in the data, active means cytotoxicity above about 50%; inactive means the rest. The list comes from a sample in which actives are over-represented; it also holds similar structures and randomly drawn compounds. Results with a measured potency or affinity are listed apart.

The test can be described thus: HPDE-C7 pancreatic duct cell viability loss – fluorescence, HTS (AID 430).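 Further: cells exposed to compound for 48 hours before viability readout; 0% = vehicle and 100% = reference cytotoxic drug.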 Particulars: HPDE-C7 pancreatic duct cells viability, at 10 µM, hits give high values.
Take `COc1ccc(C/C(O)=C(\C#N)c2nc3ccccc3s2)cc1`: the cytotoxicity was 46.3% (inactive). Take `Cn1nccc1C(=O)NCCN1C(=O)OC(C)(C)C1(C)O` (centres undefined): the cytotoxicity is -1.1% (inactive). For `CCn1c(SCC(=O)c2cc(OC)ccc2OC)nnc1-c1ccncc1` the value was 6.4% (inactive); for `N#Cc1nc(Cc2cccc3ccccc23)oc1NCc1ccco1`, 58.4% (active).

Turning to `CCOC(=O)c1cnn(-c2ncnc3c2oc2ccccc23)c1N`, the cytotoxicity was -2.5% (inactive). For `CC(C)C(=O)NC(c1ccco1)c1ccc2cccnc2c1O` (centres undefined) the value was -17.7% (inactive); for `C=CCOC(=O)C1=C(C)NC(SCC(=O)Nc2ccc(C)c(Cl)c2)=C(C#N)C1c1ccco1` (centres undefined), 0.2% (inactive). For `CCOC(=O)c1[nH]c(C)c(C(=O)NCc2ccccn2)c1C` the value was -28.2% (inactive); for `CCOC(=O)c1c(C)c(C(=O)Nc2ccc(N(C)C)cc2)c(C)n1CC`, 54.2% (active). For `CCN(CC)S(=O)(=O)c1ccc(Cl)c(C(=O)Nc2nncs2)c1` the value was 2.1% (inactive); for `Cc1cccc2sc(NC(=O)CNS(=O)(=O)c3ccc(Br)s3)nc12`, 1.3% (inactive). In the case of `CCc1nnc(NC(=O)c2cccc(C(=O)Nc3nnc(CC)s3)n2)s1`, the cytotoxicity was 52.5% (active). For `O=C1N=c2ccccc2=C1c1sc(=S)n(CC2CCCO2)c1O` (centres undefined), the cytotoxicity is -0.5% (inactive).

`CN(C)/C=C1\N=C(c2ccc3c(c2)OCO3)OC1=O`: the cytotoxicity was -1.7% (inactive). For `Cc1cc(=O)oc2cc(OCC(=O)N3CCc4ccccc4C3)ccc12` the value was -25.1% (inactive); for `N#CCCN(Cc1cccnc1)C(=O)c1ccc(S(=O)(=O)N2CCOCC2)cc1`, -11% (inactive). For `O=C(COC(=O)C1COc2ccccc2O1)NC(=O)NC1CCCC1` (centres undefined) the value was -11.8% (inactive). For `O=C(c1cc2ccccc2oc1=O)N1CCSC1c1ccco1` (centres undefined) the value was 4.9% (inactive); for `CCCOc1ccc2nc(NC(=O)OC)[nH]c2c1`, 61.4% (active). As to `COc1ccccc1-c1nnc2n1N=C(c1ccc(O)c(O)c1)CS2`, the cytotoxicity is 60.1% (active). On to `COCCNc1ncnc2c1cnn2Cc1ccc(Cl)cc1`, for which the cytotoxicity was 31.2% (inactive). Consider `c1ccc(Cn2ncc3c(NCc4ccco4)ncnc32)cc1`, for which the cytotoxicity is 8.9% (inactive).

`CCOC(=O)N1CCN(CC(=O)Nc2cc(OCC)ccc2OCC)CC1`: the cytotoxicity was -9.8% (inactive). For `COc1ccc(-c2cc(C(=O)Nc3cc(C)n(Cc4ccc(Cl)cc4)n3)no2)cc1OC` the value was 6.9% (inactive); for `Cn1c(C(=O)NC2CCCC2)cc2c(=O)n(C)c3ccccc3c21`, 3.5% (inactive).

Consider `CCCn1c(SCC(=O)Nc2nnc(CC)s2)nnc1-c1ccco1`, for which the cytotoxicity is -5% (inactive).

Turning to `N#Cc1c(NC(=O)CSc2nnc(-c3ccncc3)n2CC2CCCO2)sc2c1CCCC2` (centres undefined), the cytotoxicity was 4.8% (inactive). `CC(C)C(OC(=O)c1cc2sccc2n1C)C(=O)NCC1CCCO1` (centres undefined): the cytotoxicity is -19.4% (inactive).

As to `O=C(Nc1c(C(=O)N2CCCCC2)cnn1-c1ccccc1)c1ccco1`, the cytotoxicity is -10.4% (inactive). For `O=C1c2ccccc2C(=O)N1CCSc1nncs1` the value was -8.3% (inactive); for `COc1cc2nc(SCC(=O)NCc3ccco3)n(Cc3ccc(Cl)cc3)c(=O)c2cc1OC`, 50.9% (active).

Turning to `CC1CCN(C(=O)c2ccc(COc3ccccc3Cl)o2)CC1`, the cytotoxicity is -8.9% (inactive).

As to `Cc1nc(SCC(=O)CC(=O)OC(C)C)c(C#N)c(C)c1C`, the cytotoxicity was -1.2% (inactive).

As for `CCN(CC)C(=O)CSc1nnc(-c2ccccc2)n1N`, the cytotoxicity is -1.9% (inactive). For `Cn1ccnc1Sc1nnnn1-c1ccccc1` the value was -14.7% (inactive); for `O=C(COc1ccccc1)N1CCN(c2ncnc3c2cnn3-c2ccccc2)CC1`, -0.4% (inactive); for `CCOC(=O)CN1C(=O)C(O)=C(C(C)=O)C1c1ccccc1` (centres undefined), -3.4% (inactive).

Consider `COc1ccc(CC(=O)Nc2ccc(-c3noc(-c4cc(OC)c(OC)c(OC)c4)n3)cc2)cc1`, for which the cytotoxicity was -2.7% (inactive). For `CCC(c1nnnn1C1CCCC1)N(Cc1cccs1)Cc1cc2cc(C)ccc2[nH]c1=O` (centres undefined) the value was 56.4% (active). For `O=C(Nc1ccc(N2CCOCC2)cc1)c1cnsn1` the value was -19.9% (inactive); for `CC1=CC(C)(C)N2C(=O)C3(C(C#N)=C(N)Oc4cc(O)ccc43)c3cccc1c32` (centres undefined), 68.4% (active).

As for `CC(=O)Nc1ccc(S(=O)(=O)N(CC(=O)O)Cc2ccccc2)cc1`, the cytotoxicity was -8.5% (inactive). For `CC1CN(C2CCCCC2)c2nc3c(c(=O)[nH]c(=O)n3C)n2C1` (centres undefined) the value was -2% (inactive); for `CCOC(=O)N1CCN(C(=O)CSc2nnc(Cn3c(=O)sc4ccccc43)n2C)CC1`, -4.9% (inactive). For `CN(C)CCNc1nc(-c2ccco2)c2c(c1C#N)CC(C)(C)OC2` the value was 2.7% (inactive). On to `Cc1cc(=O)[nH]c(SC/C=C/c2ccccc2)n1`, for which the cytotoxicity is -13.4% (inactive). For `O=C(NC1CCCc2ccccc21)C1CCN(S(=O)(=O)c2cccc3nonc23)CC1` (centres undefined) the value was -29.1% (inactive). As for `O=C(CSc1nnc(C2CC2)n1Cc1ccccc1)c1ccc(S(=O)(=O)N2CCOCC2)cc1`, the cytotoxicity was -8.3% (inactive). As for `Nc1ccc2c(c1)-c1ccccc1S(=O)(=O)N2`, the cytotoxicity is 14.6% (inactive). For `CCOC(=O)c1c(-c2cccs2)csc1NC(=O)CCCC(=O)O`, the cytotoxicity was 8.6% (inactive). For `Cc1csc(NC(=O)c2sc3nc(-c4cccs4)ccc3c2N)n1` the value was 60.5% (active). Consider `Cc1cccc(C#N)c1NC1=CC(=O)CC(C)(C)C1`, for which the cytotoxicity was -3.4% (inactive). For `CC(C)NC(=O)Cn1c(SCC(=O)N2CCCc3ccccc32)nc2ccccc21` the value was -5.8% (inactive); for `Nc1nnc(SCc2ccccc2Cl)s1`, 8.4% (inactive). For `Cc1nc2sc3c(c2c2nnc(SCC(=O)NCc4ccco4)n12)CCCC3` the value was -3.2% (inactive). For `CCOC(=O)c1c(C)n(C)c2cc(Br)c(C(=O)OC)cc12` the value was 9.9% (inactive); for `COCCCNC(=O)c1c(N)n(/N=C/c2cccnc2)c2nc3ccccc3nc12`, 33.1% (inactive). For `O=C(O)c1cc(C(=O)O)c(-c2ccccc2)c(C(=O)O)c1`, the cytotoxicity is -22.6% (inactive).

On to `CCOC(=O)CN1C(=O)COc2ccc(Cl)cc21`, for which the cytotoxicity is -8.8% (inactive). For `COC(=O)c1cc2occc2n1CC(=O)Nc1ccc(OC)c(OC)c1` the value was -0.3% (inactive). For `O=C(Cc1cn2ccsc2n1)Nc1nc2c(s1)CCCC2` the value was 6.8% (inactive); for `Cc1nc(N2CCC(C(N)=O)CC2)c2nnn(Cc3ccccc3)c2n1`, 4.3% (inactive).

Regarding `Fc1ccc(-c2cc3nc(-c4ccccc4)cc(N4CCN(CCN5CCOCC5)CC4)n3n2)cc1`, the cytotoxicity is 53% (active). For the compound `Cc1cc(C(=O)N2CCN(Cc3ccc4c(c3)OCO4)CC2)on1`, the cytotoxicity is 0.3% (inactive). For `COc1ccc(S(=O)(=O)N2CCCC2C(=O)Nn2cnnc2)cc1` (centres undefined) the value was -10.2% (inactive); for `CC(C)OC(=O)c1c(NC(=O)c2cccs2)sc2c1CCCC2`, 9.8% (inactive).

For `CCCCCC/C(=N/O)c1ccccn1`, the cytotoxicity was 51.4% (active). For `COc1ccccc1NC(=O)CSc1nnnn1-c1ccc2c(c1)OCO2` the value was -9.1% (inactive); for `C[C@]12CC[C@@H]3c4ccc(O)cc4CC[C@H]3[C@@H]1CCC2=O`, 12.1% (inactive). As to `Cc1cc(C)n(-c2nncc(-c3ccccc3)n2)n1`, the cytotoxicity is 0.6% (inactive).

For `CCCCOC(=O)Cn1c(=O)c2c(nc(Br)n2Cc2ccccc2)n(C)c1=O`, the cytotoxicity is -12.6% (inactive). For `CCOc1cc2[nH]c(=O)n(CCC(=O)N3CCN(c4ccccc4OC)CC3)c(=O)c2cc1OCC` the value was -8.1% (inactive); for `O=C(NC1CCCCC1)c1ccc(S(=O)(=O)NCc2ccco2)cc1`, -1.9% (inactive).

For the compound `CN(CC(=O)Nc1ccc(C#N)cc1)Cc1ccc(Cl)cc1`, the cytotoxicity is 6.1% (inactive).

With `CCOc1ccccc1OCC(=O)O`, the cytotoxicity was 4.2% (inactive).

On to `CCN(CC)c1ccc2cc(C(=O)Nc3ccccn3)c(=O)oc2c1`, for which the cytotoxicity is 9.8% (inactive).

As to `COC(=O)C1=C(C)N(C)C(=O)NC1c1cc(Cl)cc(Cl)c1OC` (centres undefined), the cytotoxicity was 1.6% (inactive). For `COc1ccc(Cl)c(Cn2c(NCC(C)O)nc3c2c(=O)n(C)c(=O)n3C)c1` (centres undefined) the value was -9.9% (inactive); for `c1ccc(CCN2CN(CCCN3CCOCC3)c3nc4ccccc4n3C2)cc1`, -23.9% (inactive); for `CCn1c(CN2CCCCCC2=O)nnc1SCc1cnc(-c2ccccc2)s1`, 4.1% (inactive).

For `N#CC1=C(N)Oc2cc(N)ccc2C1C1CCCCC1` (centres undefined), the cytotoxicity is 22.2% (inactive). As to `O=C(O)C1CCCN(S(=O)(=O)c2ccc(F)cc2)C1` (centres undefined), the cytotoxicity was -13.4% (inactive). In the case of `Cc1cnc(-c2nnc(N(C)C(=O)C3CCCO3)s2)cn1` (centres undefined), the cytotoxicity is -5.4% (inactive).

For the compound `O=C(NCCC1=CCCCC1)C1CCCN(S(=O)(=O)c2cnc[nH]2)C1` (centres undefined), the cytotoxicity was -2.1% (inactive). `COc1cccc(/C(O)=C2/C(=O)C(=O)N(CCN3CCOCC3)C2c2cccnc2)c1` (centres undefined): the cytotoxicity is -7.7% (inactive). For `Cc1cc(C)nc(N2CCC(C(=O)N3CCN(c4cc(Cl)ccc4C)CC3)CC2)n1` the value was 59.5% (active). Regarding `O=C(c1ccc(Cn2cc(Cl)cn2)o1)N1CCN(Cc2ccc3c(c2)OCO3)CC1`, the cytotoxicity is 12.9% (inactive). For the compound `Nc1nc(NC(=O)c2cccnc2)nn1-c1ccccc1`, the cytotoxicity was 3.1% (inactive). `Cc1cc(Nc2nc3ccccc3[nH]c2=O)n(-c2ccccc2)n1`: the cytotoxicity is 8% (inactive). With `CCOc1ccc(S(=O)(=O)Nc2cccc(Cl)c2)cc1`, the cytotoxicity was 57.6% (active). With `COc1cc2c(cc1OC)C(c1cc(OC)c(OC)c(OC)c1)NCC2` (centres undefined), the cytotoxicity was 4.6% (inactive). For `CN(CCC#N)S(=O)(=O)c1ccc2c(c1)c(=O)n(C)c(=O)n2C` the value was -12.5% (inactive); for `CC(C)(C)c1ccc(C(=O)CCCSC2=C(C#N)C(c3ccco3)C3=C(CCCC3=O)N2)cc1` (centres undefined), 38.2% (inactive); for `COc1ccc(-c2cnc(SCC(=O)Nc3ccc4c(c3)OCO4)n2Cc2ccco2)cc1`, 5% (inactive). Take `Cc1ccc(Nc2cc(C)nc3nc(C)nn23)c(C)c1`: the cytotoxicity was -12.6% (inactive).

In the case of `O=C1CC(N2CCOCC2)C(=O)N1c1ccc2c(c1)OCO2` (centres undefined), the cytotoxicity was -4.6% (inactive). On to `N#Cc1c2c(c(=S)n(-c3ccccc3)c1N)CCCC2`, for which the cytotoxicity was 1.6% (inactive).

As to `COc1ccc(C(=O)NC2CCN(C(=O)NC3CCCCC3)CC2)cc1`, the cytotoxicity is -6.7% (inactive). In the case of `CCc1ccc(NC(=O)CSC2=C(C#N)C(c3ccco3)C3=C(CCCC3=O)N2)cc1` (centres undefined), the cytotoxicity was -0.7% (inactive).
